The values below come from PubChem BioAssay (NCATS).

Assay [1] can be described thus: qHTS to identify inhibitors of the type 1 interferon - major histocompatibility complex class I in skeletal muscle: primary screen against the NCATS LOPAC collection (AID 1347405).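 Also: lytic HiBiT luminescence reporting HLA-B protein level.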 An outline of the steps:
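Immortalized human C25cl48 myoblasts with HiBiT knocked into endogenous HLA-B*08:01 were stimulated with 4.0 ng/ml IFN-beta and given compounds in a 7-point, 1:4.3 titration from 46 uM final; after 24 hrs, lytic HiBiT luminescence was read.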

A short description of assay [2]: qHTS to identify inhibitors of the type 1 interferon - major histocompatibility complex class I in skeletal muscle: primary screen against the NCATS Pharmaceutical Collection (AID 1347407).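 Also: luminescence of HiBiT knocked into endogenous HLA-B as interferon-induced MHC class I level.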 In a few lines: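 Compounds […] were added to CRISPR-engineered HLA-B-HiBiT C25cl48 human myoblasts with 4.0 ng/ml IFN-beta. After 24 hrs at 37 C, cells were lysed and HiBiT luminescence measured.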
In general terms: qHTS replaces the single test concentration by a dilution series.

A short description of assay [3]: qHTS for inhibitors of adenylyl cyclases using a fission yeast platform: a pilot screen against the NCATS LOPAC library (AID 1347410). An outline of the steps:
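GFP from fbp1-GFP reporter, read by Acumen laser cytometry, indicates AC inhibition in fission yeast expressing AC9, GNAS and PDE4D2. Cells grown 18 h in the dark at 30C with compounds, final up to 57 uM.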

Assay [4] is described as follows: qHTS to identify inhibitors of the type 1 interferon - major histocompatibility complex class I in skeletal muscle: primary screen against the NCATS Mechanism Interrogation Plate v5.0 (MIPE) Libary (AID 1347411). Also: nearly all actives have a fitted effect of over 65% in size. Also: potency is read from the fitted curve at half-maximal effect. An outline of the steps: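 Immortalized human C25cl48 myoblasts with HiBit knocked into endogenous HLA-B*08:01 were stimulated with 4.0 ng/ml IFN-beta and exposed to compounds (11-point 1:3 titration, top 46 uM final) for 24 hrs at 37 C; HiBiT lytic luminescence measured.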

For assay [5], the target named is Protein phosphatase 1D (Homo sapiens) (UniProt O15297). The experiment in a line: RapidFire Mass Spectrometry qHTS Assay for Modulators of WT P53-Induced Phosphatase 1 (WIP1) (AID 1347424).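 Also: amount of dephosphorylated VEPPL-S-QETFS peptide product formed by WIP1.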 Also: potency is read from the fitted curve at half-maximal effect. An outline of the steps:
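10 nM WIP1 preincubated with compounds 1 hr at room temperature in pH 7.5 Tris buffer with 30 mM MgCl2, 1 mM TCEP; 2 uM VEPPL-pS-QETFS phosphopeptide for 5 min, formic acid quench; dephosphorylated product quantified by RapidFire MS against labelled standard.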

Assay [6] has the same target. The experiment in a line: Rhodamine-PBP qHTS Assay for Modulators of WT P53-Induced Phosphatase 1 (WIP1) (AID 1347425). In a few lines: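 The read-out is the change in Rhodamine-PBP fluorescence (f1 - f0, ex 525/em 598 nm) as Pi is released, read each minute for 11 min. Final reaction: 5 nM WIP1, 10 uM phosphopeptide VEPPL-pS-QETFS, 10 uM Rh-PBP, 50 mM Tris-HCl pH 7.5, 30 mM MgCl2. Compound was preincubated with enzyme for 1 hour at room temperature.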

Assay [7] in a line: Validation qHTS assay for inhibitors of Activation Induced Cytidine Deaminase (AID): UDG Counterscreen signal (AID 1347427). In a few lines:
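Counterscreen read of UDG activity (2 U/mL, 4/3x) in the FRET deamination format with AID (1 uM, 4/3x), DJC20/DJC23 substrates (250 nM, 4x), 4 h at room temperature. NaOH stop, fluorescence at 560 ex/665 em.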

The nature of assay [8]: Confirmatory screen GU Rhodamine qHTS for Zika virus inhibitors qHTS (AID 1347157). Also: potency is read from the fitted curve at half-maximal effect; nearly all actives have a fitted effect of over 70% in size. In a few lines:
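Buffer 10 mM Tris-HCl pH 8.0, 0.01% Tween 20. Unlinked protease 25 nM; compound preincubation 15 min, RT, protected from light. Substrate Rhod110, 1.5 microM; ~15% conversion in 15 min.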

The nature of assay [9]: ZIKV-mCherry secondary qHTS for Zika virus inhibitors (AID 1347158). Also: potency is read from the fitted curve at half-maximal effect. An outline of the steps:
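Vero cells, 5,000/well, plated overnight at 37 °C, then compound added and infected with recombinant ZIKV-mCherry at MOI 1 for 48-72 h. PFA-fixed, Hoechst nuclear stain, high-content imaging; cells with mCherry intensity above 450 RFU scored infected, reported as percent infection.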

The nature of assay [10]: Confirmatory screen NINDS Rhodamine qHTS for Zika virus inhibitors (AID 1347161). Also: nearly all actives have a fitted effect of over 60% in size. Also: potency is read from the fitted curve at half-maximal effect. In a few lines: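 Kinetic fluorescence (Ex 480 nm, Em 540 nm) over 15 min with 1.5 microM Rhodamine110 peptide and 25 nM linked protease.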
Assay [11] relates to Zika virus NS2B-NS3 protease (linked). Briefly: 384 well plate NINDS AMC confirmatory qHTS for Zika virus inhibitors (AID 1347163). Also: potency is read from the fitted curve at half-maximal effect; nearly all actives have a fitted effect of over 50% in size. In a few lines: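 Linked protease 5/30/60 nM final; cpds up to 1 mM final, ~15 min preinc. Substrate Ac-VKTGKR-AMC 30 microM final. RT, dark, 25 min; FI ex 355/em 460; normalized to no-enzyme/no-inhibitor ctrls.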
Assay [12] concerns Zika virus NS2B-NS3 protease (linked construct). Briefly: 384 well plate NINDS Rhodamine confirmatory qHTS for Zika virus inhibitors (AID 1347164).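 Also: fluorescence from protease cleavage of Ac-LKRR-rhodamine 110 substrate; top concentration of the series differs between compounds; nearly all actives have a fitted effect of over 65% in size.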 In a few lines: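 Fluorescence at 485/538 nm was measured 25 minutes after adding 10 microM Ac-LKRR-Rd substrate, in the dark at room temperature. The protease (5, 30 or 60 nM final) had been preincubated ~15 minutes with compound; aprotinin as control.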

Assay [13] relates to Zika virus NS2B-NS3 protease (unlinked complex). The experiment in a line: Primary screen GU Rhodamine qHTS for Zika virus inhibitors: Unlinked NS2B-NS3 protease assay (AID 1347159). Also: nearly all actives have a fitted effect of over 60% in size. Also: potency is read from the fitted curve at half-maximal effect. In a few lines:
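Percent inhibition derives from the 15-min fluorescence change (ex 480, em 540 nm), normalized to no-enzyme and no-inhibitor wells. Reactions contained 25 nM NS2B-NS3 complex and 1.5 microM substrate in 10 mM Tris-HCl pH 8.0.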

Assay [14] has as its system Zika virus NS2B-NS3 protease (linked construct). Briefly: Primary screen NINDS Rhodamine qHTS for Zika virus inhibitors (AID 1347160). Also: nearly all actives have a fitted effect of over 55% in size. Also: potency is read from the fitted curve at half-maximal effect. In a few lines:
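In 10 mM Tris-HCl pH 8.0 containing 0.01% Tween 20, linked NS2B-NS3 protease (25 nM final) is exposed to test compounds for 15 min. Cleavage of 1.5 microM Rhodamine110 substrate is tracked by fluorescence over 15 min.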

Assay [15] in a line: Vero cells viability qHTS for Zika virus inhibitors (AID 1347167). An outline of the steps: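 Cells seeded at 2.5 x 10^5 cells/mL in DMEM with 4% FBS and attached overnight at 37 degrees C, then exposed to compound for 24 to 48 hours. Viability read as ATP content by CellTiter Glo luminescence.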
Assay [16] deals with Lysine-specific demethylase 5B (Homo sapiens) (UniProt Q9UGL1). The experiment in a line: Optimization screen for KDM5B Histone Demethylases FDH coupled qHTS against the LOPAC library (AID 1347166). In a few lines:
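KDM5BDeltaAP (200nM final) preincubated 10 min with compound, then 12.5uM H3K4Me3, 25uM a-ketoglutarate, ascorbate, Fe(II), NAD+ and FDH added; 50mM HEPES pH 7.5, 0.01% Tween-20. NADH fluorescence (340/450 nm) change over 30 min, room temperature.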

Assay [17] concerns Zika virus NS2B-NS3 protease. Briefly: Primary screen GU AMC qHTS for Zika virus inhibitors (AID 1347154). Also: nearly all actives have a fitted effect of over 70% in size. An outline of the steps: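 Unlinked Zika NS2B hydrophilic domain–NS3 protease complex at 25 nM in 10 mM Tris-HCl pH 8.0, 0.01% Tween 20, with an AMC peptide substrate. Fluorescence change (340/450 nm) over 15 min at room temperature, normalized to controls, fitted to 4-parameter Hill.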

Results filed as inconclusive are left out. Active and inactive are the calls of the source. Calls follow the shape of the dose curve; as a rule, active = well fitted curve in the direction sought with a large enough effect; inconclusive = small, poorly fitted or top-dose-only effect, or another doubt; inactive = no such curve, though single readings can be large; an effect the other way counts as inactive or inconclusive.

Chain of Protein phosphatase 1D (Homo sapiens) (O15297 whole entry, looked up): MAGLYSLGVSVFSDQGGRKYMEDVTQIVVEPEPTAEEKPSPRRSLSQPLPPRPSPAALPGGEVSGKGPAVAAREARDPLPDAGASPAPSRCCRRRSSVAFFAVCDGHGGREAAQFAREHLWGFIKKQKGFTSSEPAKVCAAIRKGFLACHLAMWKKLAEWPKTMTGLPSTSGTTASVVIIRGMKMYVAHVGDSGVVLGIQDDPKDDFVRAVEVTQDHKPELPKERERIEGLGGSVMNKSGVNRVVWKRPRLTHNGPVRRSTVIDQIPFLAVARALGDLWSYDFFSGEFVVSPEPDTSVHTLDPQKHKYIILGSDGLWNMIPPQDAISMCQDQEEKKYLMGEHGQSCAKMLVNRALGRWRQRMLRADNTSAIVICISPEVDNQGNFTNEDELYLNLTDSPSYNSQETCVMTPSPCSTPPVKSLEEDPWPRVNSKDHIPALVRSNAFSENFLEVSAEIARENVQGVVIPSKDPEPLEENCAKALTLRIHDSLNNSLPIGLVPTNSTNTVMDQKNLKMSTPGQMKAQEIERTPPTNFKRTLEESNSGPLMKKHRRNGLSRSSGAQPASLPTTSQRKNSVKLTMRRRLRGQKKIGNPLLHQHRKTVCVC
Chain of Lysine-specific demethylase 5B (Homo sapiens) (Q9UGL1 whole entry, looked up): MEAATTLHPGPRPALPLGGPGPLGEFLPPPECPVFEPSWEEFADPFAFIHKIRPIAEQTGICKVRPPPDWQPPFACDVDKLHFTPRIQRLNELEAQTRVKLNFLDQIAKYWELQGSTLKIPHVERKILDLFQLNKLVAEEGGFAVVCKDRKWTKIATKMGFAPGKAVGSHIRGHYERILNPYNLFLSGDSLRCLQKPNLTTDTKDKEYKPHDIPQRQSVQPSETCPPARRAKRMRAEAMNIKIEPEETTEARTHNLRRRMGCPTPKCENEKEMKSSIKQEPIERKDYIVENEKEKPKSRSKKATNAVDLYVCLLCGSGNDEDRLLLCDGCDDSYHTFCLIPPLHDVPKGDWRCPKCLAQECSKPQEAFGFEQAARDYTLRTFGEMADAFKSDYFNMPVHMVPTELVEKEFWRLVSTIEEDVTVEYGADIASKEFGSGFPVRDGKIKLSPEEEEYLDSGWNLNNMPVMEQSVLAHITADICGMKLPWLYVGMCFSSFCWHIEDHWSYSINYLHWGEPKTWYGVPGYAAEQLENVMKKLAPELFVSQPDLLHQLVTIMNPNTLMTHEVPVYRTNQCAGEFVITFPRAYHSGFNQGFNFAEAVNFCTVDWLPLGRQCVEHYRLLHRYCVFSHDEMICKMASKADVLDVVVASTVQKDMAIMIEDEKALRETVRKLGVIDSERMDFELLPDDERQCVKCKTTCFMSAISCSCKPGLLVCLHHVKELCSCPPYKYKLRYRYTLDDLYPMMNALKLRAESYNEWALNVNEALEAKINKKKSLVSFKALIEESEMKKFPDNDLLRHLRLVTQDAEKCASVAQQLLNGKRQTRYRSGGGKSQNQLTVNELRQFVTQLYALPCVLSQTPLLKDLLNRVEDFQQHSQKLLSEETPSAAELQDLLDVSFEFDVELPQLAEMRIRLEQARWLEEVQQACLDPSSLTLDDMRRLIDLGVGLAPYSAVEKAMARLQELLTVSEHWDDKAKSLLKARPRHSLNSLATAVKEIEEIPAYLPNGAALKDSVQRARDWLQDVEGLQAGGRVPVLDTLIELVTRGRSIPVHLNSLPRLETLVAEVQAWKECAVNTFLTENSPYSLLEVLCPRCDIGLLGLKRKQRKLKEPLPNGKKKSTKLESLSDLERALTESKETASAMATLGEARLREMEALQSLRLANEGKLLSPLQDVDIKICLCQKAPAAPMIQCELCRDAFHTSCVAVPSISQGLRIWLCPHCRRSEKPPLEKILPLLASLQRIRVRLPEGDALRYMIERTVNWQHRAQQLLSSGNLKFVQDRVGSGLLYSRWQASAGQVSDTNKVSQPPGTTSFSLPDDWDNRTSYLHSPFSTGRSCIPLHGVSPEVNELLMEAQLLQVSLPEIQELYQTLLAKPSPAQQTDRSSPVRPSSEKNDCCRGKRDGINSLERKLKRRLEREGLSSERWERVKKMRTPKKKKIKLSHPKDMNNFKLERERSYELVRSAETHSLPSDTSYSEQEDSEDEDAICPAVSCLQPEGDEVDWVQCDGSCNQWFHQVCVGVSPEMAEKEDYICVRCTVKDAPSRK

For the compound `NC(N)=NC(=O)c1nc(Cl)c(N)nc1N`, the Potency entry in [1], in assay [4] and in [5] was “inactive” each time. Moreover, the outcome in [2], in [3], in [6] and in [7] was inactive.

Consider `NC(=O)c1ccc(-c2nc(-c3ccc4c(c3)OCCO4)c(-c3ccccn3)[nH]2)cc1`, for which the Potency result in assay [4] was “inactive”.

Take `Cc1cc2c(C(C)C)c(O)c(O)c(C=O)c2c(O)c1-c1c(C)cc2c(C(C)C)c(O)c(O)c(C=O)c2c1O`: the Potency was 2.51 µM (active) in [8]; 2.51 µM (active) in assay [9]; 2 µM (active) in assay [10]; 35.5 µM (active) in assay [11]; 23.4 µM (active) in assay [4]; 3.98 µM (active) in [5]. In addition, the Potency entry in assay [12] was “inactive”. Further, the call in [2], in assay [3] and in assay [7] was inactive.

In the case of `COc1ccc(COc2cc3oc(=O)c4cc(C(C)O)ccc4c3cc2OC)cc1` (configuration not stated), in [4], the Potency entry was “inactive”.

Consider `Cc1ccc(-n2nc(C(C)(C)C)cc2NC(=O)Nc2ccc(OCCN3CCOCC3)c3ccccc23)cc1`, for which the compound was classed as inactive in [2]. Besides, the Potency result in [4] was “inactive”.

`CCOc1cc(C(=O)Nc2ccc(Cl)c(-c3nc4ccccc4[nH]3)c2)cc(OCC)c1OCC`: the Potency result in assay [13] and in assay [14] was “inactive” throughout.

In the case of `COCC(=O)NCC=Cc1ccc2ncnc(Nc3ccc(Oc4ccc(C)nc4)c(C)c3)c2c1`, in assay [10], the Potency result was “inactive”. Moreover, the compound was classed as inactive in assay [15].

Turning to `COc1cc(Oc2ccnc3cc(OC)c(OC)cc23)ccc1NC(=O)NC(C)c1nccs1` (configuration not stated), the Potency entry in [13], in assay [14] and in assay [4] was “inactive” in each case.

Take `CC(C)(Sc1ccc(CCN(CCCCC2CCCCC2)C(=O)NC2CCCCC2)cc1)C(=O)O`: the Potency in [8] was 1.97 µM (active); in assay [13] it was 3.55 µM (active); in [14] it was 3.98 µM (active); in assay [11] it was 3.16 µM (active). In addition, the Potency result in [12], in assay [1] and in assay [4] was “inactive” throughout. Moreover, the outcome in [16], in assay [15], in [3] and in assay [7] was inactive.

As for `COc1c(Cl)cc2c([nH]c3cnccc32)c1NC(=O)c1cccnc1C`, the Potency entry in assay [13] and in assay [14] was “inactive” throughout. For the same compound, the Potency in assay [4] is 26.2 µM (active).

As for `O=C(O)[C@@H](c1ccc(OCc2ccc3ccccc3n2)cc1)C1CCCC1`, the Potency entry in [17] and in assay [4] was “inactive” in each case.

For the compound `CC1(C)Cc2c(-c3ccccc3)c(-c3ccc(Cl)cc3)c(CC(=O)O)n2C1`, the Potency in assay [13] is 10 µM (active).

Take `Cn1c(=O)c(F)c(Nc2ccc(I)cc2F)c2c(=O)n(C[C@@H](O)CO)cnc21`: the Potency result in assay [17] and in assay [4] was “inactive” in each case.
